# High-throughput results (PubChem)
# HT1080-NT tox – kills 2HG-producing HT-1080-NT fibrosarcoma cells | 360,000 compounds, 1.6% hits | AID 686970 | Potency, µM (top dose mostly 46.1 µM), for the others: top-dose activity, negative = less viability, actives largely listed as cytotoxic | HT-1080-NT fibrosarcoma viability, CellTiter-Glo ATP luminescence, 48 h;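 also: NT is the 2HG producing partner of a matched IDH1 knockdown line; potency is read from the fitted curve at half-maximal effect; 0% = DMSO-treated cells and -100% = media-only wells without cells; nearly all actives have a fitted effect of over 55% in size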
#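 Fibrosarcoma NT cells, 750 per well in 5% FBS RPMI, were exposed to compound for 48 hours. Viability: CellTiter-Glo luminescence.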
# DT40 TDP1 no CPT – qHTS for Inhibitors of human tyrosyl-DNA phosphodiesterase 1 (TDP1): qHTS in cells in absence of CPT; DT40 Tdp1-/- hTDP1 cells, no CPT, ATP luminescence, 48 h; Potency, µM (series often up to 46.2 µM), for the others: at the top dose activity change, negative = growth inhibition, usual class: inhibitors; 420,000 compounds, 15% hits; also: potency is read from the fitted curve at half-maximal effect; nearly all actives have a fitted effect of over 55% in size
#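 Compound effects on proliferation are scored in DT40 Tdp1-/-;hTDP1 cells in the absence of CPT. ATP levels (CellTiter-Glo luminescence) are recorded after a ≥48 hr, 37 °C incubation.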
# DT40 TDP1 CPT – DT40-hTDP1 cell growth loss with CPT; Potency, µM (highest dose often 46.2 µM), for inactives: at the top dose activity change, negative = growth inhibition, most hits filed as inhibitors; chicken DT40 Tdp1-/-;hTDP1 cells + 20 nM CPT, ATP luminescence, 48 h; AID 686979; 420,000 compounds, 12% hits; also: potency is read from the fitted curve at half-maximal effect; nearly all actives have a fitted effect of over 55% in size
#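 Cell growth measured by CellTiter-Glo luminescence after a minimum 48 h, 37 C compound exposure with 20 nM CPT in Tdp1-knockout DT40 cells stably expressing hTDP1, seeded 400/well; qHTS titration format.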
# IL1B secr inh – inhibitors of inflammasome signaling (IL-1 beta secretion); THP-1 LPS/ATP IL-1B secretion, AlphaLISA, 16 h; active compounds read low; activity change, % at 57.5 µM; 360,000 compounds, 4.7% hits; AID 743279; in the data active = activity change below about -50%; inconclusive = mostly about -30% to -49%
#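 Secreted IL-1B measured by AlphaLISA bead assay after 16 h compound exposure of THP-1 cells; compounds (final up to 57.5 uM) added 1 h before LPS (250 ng/mL) and ATP (1.25 mM) stimulation; lower signal means less secretion.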
# HT1080 IDH1KD tx – kills HT-1080 cells with IDH1 knockdown. HT-1080 IDH1 knockdown viability, ATP luminescence, 48 h. Potency, µM (highest dose often 46.1 µM), inactives show at the top dose activity, negative = toxicity, usual class: cytotoxic. 360,000 compounds, 2% hits;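 also: potency is read from the fitted curve at half-maximal effect; 0% = DMSO wells and -100% = cell-free medium wells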
#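 CellTiter-Glo luminescence after 48 h compound exposure at 37 degrees C of IDH1-knockdown HT-1080 cells in 5% FBS RPMI. %Activity scaled between DMSO wells and cell-free media wells, with curves fitted and assigned curve classes.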
# * marks the source's active call; other numbers are inactive results; ? = inconclusive; nt = no result shown; [ ] = remark or other dose. The list is not random: actives were taken first. Their share in the collection is about 19%. Unless noted, calls follow the shape of the dose curve; as a rule, active = well fitted curve in the direction sought with a large enough effect; inconclusive = small, poorly fitted or top-dose-only effect, or another doubt; inactive = no such curve, though single readings can be large; an effect the other way counts as inactive or inconclusive. Unless noted, % is scaled to controls: 0 for no effect and ±100 for the full control effect.
SMILES,HT1080-NT tox,DT40 TDP1 no CPT,DT40 TDP1 CPT,IL1B secr inh,HT1080 IDH1KD tx
CCOc1cc(C(=O)NCc2ccc3c(c2)CCN3C(=O)c2ccc(F)cc2)cc(OCC)c1OCC,nt,26µM*,?,nt,nt
O=C(c1cc(C(=O)N2CCOCC2)c2nc3ccccc3n2c1)c1ccccc1O,24%,?,?,0,0%
NC(=O)Cn1ccc(O)c(Cc2ccc(Cl)cc2Cl)c1=O,2%,-3%,-36%,-9,-4%
CCCc1nnc(NC(=O)CCC(=O)N2CCN(CCOc3ccc(C)cc3)CC2)s1,-24%,?,?,-3,-11%
COC(=O)Cc1nnc(SCC(=O)Nc2ccccc2)c2ccccc12,5%,23µM*,18µM*,-63*,-5%
CN1CC2(Cc3cc([N+](=O)[O-])ccc31)C(=O)OC(C)(C)OC2=O,nt,-22%,-7%,nt,nt
CCn1cc(Cl)c(C(=O)Nc2c(C)nn(Cc3c(F)c(F)c(F)c(F)c3F)c2C)n1,7%,?,15µM*,-8,0%
Cc1ccc(C2CC(c3ccccc3)=NN2c2ccc(S(N)(=O)=O)cc2)cc1 (stereo not given),?,?,29µM*,?,?
CCC(=O)N1CCN=C1SCc1cccc(F)c1,8%,?,-23%,-4,6%
CN1CCSc2ccc(C(=O)NCc3cccc(F)c3)cc21,-13%,?,?,-28,8%
Cc1cc(Br)ccc1NC(=O)CN(C)C(=O)CSC(=S)N1CCCC1,-2%,?,-22%,20,-1%
CN(C)c1ccc(CN(Cc2ccco2)C(=O)COc2ccc(F)cc2)cc1,nt,10µM*,?,nt,nt
CCOc1ccc(S(=O)(=O)NCc2ccc3c(c2)OCO3)cc1C(=O)O,2%,1%,-7%,5,6%
O=C(CN1C(=O)NC2(CCCC2)C1=O)N1CCN(S(=O)(=O)c2cccc(C(F)(F)F)c2)CC1,1%,-9%,9%,4,1%
Cc1ccc(C)c(Cn2c(=O)n(CCc3ccccc3)c(=O)c3c(C)c(C)sc32)c1,nt,9%,-10%,nt,nt
OCCC1CN(Cc2nc(-c3ccccc3)cs2)CCN1Cc1ccc(F)cc1 (stereo not given),-23%,16µM*,23µM*,-76*,-17%
Cc1cc(C)c2nc(SCC(=O)N3CC(=O)Nc4ccccc43)c(C#N)cc2c1,?,1.3µM*,1.3µM*,44,0.92µM*
Cc1oc(-c2cccc(NC(=O)c3ccccn3)c2)nc1CNC(=O)c1ccc(C(F)(F)F)cc1,nt,-24%,0%[9.04 µM],nt,nt
Cc1cc(S(=O)(=O)N2CCN(Cc3noc(CCC(=O)N4CCCCC4)n3)CC2)ccc1F,nt,?,16µM*,nt,nt
Cc1ccc(OCC(=O)N(Cc2ccco2)Cc2ccco2)cc1,nt,16µM*,?,nt,nt
CCN(CC)C(=O)Cn1cnc2sc(C(=O)Nc3cc(OC)c(OC)c(OC)c3)c(C)c2c1=O,-2%,12µM*,?,8,-2%
CN(C)CCNS(=O)(=O)c1ccc(N2CCc3ccccc32)c([N+](=O)[O-])c1,?,26µM*,16µM*,-23,?
COc1ccccc1C(=O)NNC(=O)C1CCCO1 (stereo not given),3%,-8%,0%,29,2%
Cc1cc(NC(=O)c2cc(-c3ccc(F)cc3)on2)nn1Cc1ccc(Cl)cc1,nt,-20%,?,nt,nt
CC(C)NC(=O)CN1CCN(Cc2nc(C(c3ccccc3)c3ccccc3)no2)CC1,13%,-14%,-6%,0,10%
SMILES,HT1080-NT tox,DT40 TDP1 no CPT,DT40 TDP1 CPT,IL1B secr inh,HT1080 IDH1KD tx
C1=C(C(c2nnnn2C2CCCCC2)N2CCCCC2)COc2ccccc21 (stereo not given),13%,16µM*,?,32,-2%
COc1ccc2[nH]c(=O)c(CN(Cc3ccco3)C(=O)c3ccccc3)cc2c1,?,-13%,?,-17,-23%
Nc1nc(Cl)cc(N2CCC(c3cc(-c4ccc(Cl)cc4Cl)n[nH]3)CC2)n1,?,4.1µM*,4.1µM*,-11,?
CCOC(=O)CSc1nc(-c2ccc(F)cc2)cc(C(F)(F)F)c1C#N,nt,-21%,-4%,nt,nt
COC(=O)CC(=O)CSc1nc2cc(C(=O)NCC(C)C)ccc2c(=O)n1CCc1ccccc1,nt,21µM*,?,nt,nt
COc1ccc(Cc2c(Cl)ncnc2Cl)cc1,-2%,?,-15%,-111*,-9%
O=C(NCc1ccccn1)[C@@H]1CCCN1C(=O)[C@@H]1CCCN1C(=O)c1ccc(Cl)cc1,21%,-23%,2%,4,11%
CCS(=O)(=O)N1Cc2ccccc2CC1C(=O)Nc1ccc(F)cc1 (stereo not given),29%,-3%,-3%,16,-2%
CN(C)Cc1ccccc1-c1nc(N(C)Cc2ccco2)c2ccccc2n1,nt,8.2µM*,18µM*,nt,nt
C=C(C)CNC(=S)NNC(=O)c1cc(C)oc1C,22%,-6%,-2%,19,20%
CC(=O)Oc1ccc2c(c1)OC(c1ccccc1)CC21CC(C)(C)NC(=S)N1 (stereo not given),-6%,12µM*,16µM*,2,-7%
O=C(Nc1ccc2oc(=O)ccc2c1)c1cccnc1Cl,10%,-6%,-5%,0,3%
O=C1C=CC(=O)C(C2=C3C(=O)N(CCc4ccccc4)CC(=O)N3CCC2)=C1,-1%,1.3µM*,1.3µM*,?,?
CC(=O)Oc1ccccc1Cn1c(C)c(C(=O)NCCC#N)sc1=O,19%,-11%,-17%,27,7%
COCCNC(=O)CSc1cn(CC(=O)N2CCCCCC2)c2ccccc12,nt,0.52µM*,?,nt,nt
O=C1N(Cc2ccccc2)CC2(Br)COCOC12O (stereo not given),7%,3.3µM*,2.3µM*,?,?
